In PubChem BioAssay AID1259240 (Keith Lab, Institute of Cancer Science, University of …, 2017):
Activity calls are given as the source filed them. Rule as the data show it: active = fold change mostly below about -2 (no sharp cut-off); inactive = mostly above about -1.8.

assay: modulation of TERT promoter-driven luciferase – cell-based, luciferase reporter, human, primary screen (AID 1259240); settings: A2780 TERT promoter luciferase reporter, 16 h; at 20 µM, fold versus average of vehicle-only wells

Fold change, active:
CCN(CCO)CCNc1cc(N2CCCC(C)C2)c2noc3c2c1C(=O)c1ccccc1-3 (centres undefined) -6.87
NC(=O)c1ccccc1NC(=O)c1cc(-c2ccc(Br)s2)nc2ccccc12 -2.57
Clc1ccc(CNc2ncnc3nc[nH]c23)cc1 2.09
NC(=O)C1CCN(C(=O)N2c3ccccc3Sc3ccccc32)CC1 -2.9
CC(C)Oc1cc(O)c2c(=O)c(-c3ccc(O)cc3)coc2c1 -6.88

Fold change, inactive:
COc1ccccc1NC(=O)Nc1ccc2c(c1)C(=O)OC2 1.33
CCOc1ccc(Oc2nc(NC(C)(C)C)nc(N3CCOCC3)n2)nn1 1.49
COC(=O)c1cccnc1-n1c(=O)c2cccnc2n(Cc2ccc(C#N)cc2)c1=O -1.61
CCOc1ccc2c(c1)CN(c1ccc(Cl)cc1)CO2 -1.19
O=c1/c(=C/c2ccco2)sc2nc(-c3ccccc3Br)nn12 1.48
O=C(C1CCCN1S(=O)(=O)c1cccc2nsnc12)N1CCN(c2ccccn2)CC1 (centres undefined) -1.3
COc1ccc(-c2noc(-c3cc(OC)c(OC)cc3OC)n2)cc1 1.46
COC(=O)c1c(NC(=O)Cn2nc(C)c([N+](=O)[O-])c2C)sc2c1CCCC2 -1.68
COc1cccc(/C=c2\sc3nc(-c4ccco4)nn3c2=O)c1OC 1.43
Cc1ccn2cc(-c3cccc(S(=O)(=O)N4CC(C)OC(C)C4)c3)nc2c1 (centres undefined) -1.09
O=C(CSc1nc2[nH]ncc2c(=O)n1-c1ccccc1)Nc1nsc(-c2ccc(Cl)cc2)n1 1.26
O=C(Nc1ccc2nc3n(c(=O)c2c1)CCCCC3)C(=O)NC1CCCCC1 -1.44
CSc1ccccc1NC(=O)c1onc(C)c1Cl 1.5
Cn1c(Cc2ccccc2)nn(CN2CCC3(CC2)OCCO3)c1=S -1.07
COc1cc2c(=O)c(S(=O)(=O)c3ccccc3)cn(Cc3ccccc3F)c2cc1OC 1.06
CC1(C)CC2CC(C)(CN2C(=O)CSc2nc(-c3ccco3)cc(C(F)(F)F)n2)C1 (centres undefined) -1.47
O=C(Cn1c(=O)n(CC(=O)NC2CCCC2)c(=O)c2ccccc21)Nc1cccc(F)c1 1.16
Cc1ccc2oc(-c3ccccc3C(=O)O)cc(=O)c2c1 1.62
CCCN(CCC)CCCNc1ccc2nncn2n1 1
Cc1ccc(-c2cc(C(F)F)n3ncc(C(=O)N4CCC(C)CC4)c3n2)cc1 1.16
CC(O)C(Nc1ncnc2ccccc12)C(=O)O (centres undefined) -1.06
Cc1ccc(C(C)C)cc1OCC(O)Cn1cnc2ccccc21 (centres undefined) -1.17
NC(=O)c1sc2nc(C3CC3)cc(-c3ccc(Br)cc3)c2c1N -1.28
Clc1ccc(-c2nnn3c2nc(NCC2CCCO2)c2ccccc23)cc1 (centres undefined) -1.11
CCN1C(=O)N(CC)C2C1N(C(C)=O)C(=O)N2C(C)=O (centres undefined) -1.76
CC(=O)N1CCC(N(C(=O)Nc2ccc(F)cc2)C2CCCC2)CC1 -1.02
CC(C)SC1=NSC2=NC(=O)/C(=C\c3ccco3)C(=N)N21 1.5
COc1cc(NC(=O)Nc2ccc3snnc3c2)cc(OC)c1OC -1.49
O=C(Cn1c(=O)oc2cc(S(=O)(=O)NC3CCCC3)ccc21)N1CCCC1 -1.19
Cc1c(NC(=O)c2cc(CC(C)C)on2)c(=O)n(-c2ccccc2)n1C -1.7
O=C(CN1C(=O)c2ccccc2C1=O)Nc1nccs1 -1.42
CCOC(=O)C1=C(CS(=O)(=O)c2ccc(C)c(C)c2)NC(=O)NC1c1ccc(O)c(OC)c1 (centres undefined) 1.22
CCOC(=O)N1CCC(Nc2c(N3CCN(c4ccccc4F)CC3)c(=O)c2=O)CC1 -1.13

outcome, inactive:
O=c1[nH]cnc2c1c(-c1ccccc1)cn2-c1ccc(F)cc1
